This is a sample that favours compounds with a hit; in the whole collection about 4.1% have one here.
MBD2 inh: MBD2-methylated oligo binding inhibition. TR-FRET, MBD2 binding to methylated oligonucleotide. inhibition, % at 4.4 µM. hit rate 0.31% among 370,000; in the data active means inhibition above about 13%
UHRF1 MBD2 ctr: UHRF1 methyl-DNA binding inhibition; Q96T88; UHRF1 binding to methylated oligo, TR-FRET; inhibition, % at 4.4 µM; hit rate 0.75% among 370,000; in the data active means inhibition above about 21%;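 further: UHRF1 SRA domain binding a hemimethylated CpG hairpin DNA probe; 0% = median of test compound wells and 100% = reference inhibitor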
LEDGF integ inh: blocks HIV-1 LEDGF/p75-dependent DNA integration; hit rate 0.64% among 370,000; TR-FRET IN-LEDGF/p75 DNA integration, Eu/Cy5; inhibition, % at 3.7 µM;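 active means inhibition above the screen-wide mean plus 3 SD, cut at about 13% in these data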;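 further: signal is the Cy5 over europium emission ratio at 671 and 618 nm; 0% = plate median of compound wells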
rCAG RNA binder: r(CAG) repeat RNA binding; TO-PRO-1 dye displacement fluorescence; inhibition, % at 3 µM; hit rate 1.3% among 370,000;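 active means inhibition above the plate cutoff, the mean of all test compounds on that plate plus 3 SD, cut at about 35% in these data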;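 further: 0% = DMSO alone and 100% = 100 µM mitoxantrone as full dye displacement; higher means more dye released from RNA so lower well fluorescence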
ABHD5-PLIN5 inh: ABHD5-PLIN5 protein interaction inhibition; Q00G26+Q8WTS1; Split G. princeps luciferase complementation, luminescence, 4 h; inhibition, % at 4 µM; hit rate 0.78% among 360,000; AID 602281;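 active means inhibition above the mean inhibition across every tested compound plus 3 SD, cut at about 22% in these data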;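 further: 0% = DMSO only wells and the 100% control is not disclosed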
Target sequence (Q00G26 whole entry, looked up): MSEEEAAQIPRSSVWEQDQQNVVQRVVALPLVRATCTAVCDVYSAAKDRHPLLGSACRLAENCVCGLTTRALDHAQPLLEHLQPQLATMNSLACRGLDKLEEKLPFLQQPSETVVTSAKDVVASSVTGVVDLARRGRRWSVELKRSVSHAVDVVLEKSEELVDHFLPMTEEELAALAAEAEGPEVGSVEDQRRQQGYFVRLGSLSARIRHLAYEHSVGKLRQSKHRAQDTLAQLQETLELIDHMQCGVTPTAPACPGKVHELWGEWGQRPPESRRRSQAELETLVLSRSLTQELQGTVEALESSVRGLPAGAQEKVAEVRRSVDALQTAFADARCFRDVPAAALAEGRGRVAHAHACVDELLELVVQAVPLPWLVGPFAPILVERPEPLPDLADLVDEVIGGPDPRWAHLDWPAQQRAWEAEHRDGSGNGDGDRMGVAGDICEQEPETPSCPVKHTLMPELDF
Target sequence (Q8WTS1 whole entry, looked up): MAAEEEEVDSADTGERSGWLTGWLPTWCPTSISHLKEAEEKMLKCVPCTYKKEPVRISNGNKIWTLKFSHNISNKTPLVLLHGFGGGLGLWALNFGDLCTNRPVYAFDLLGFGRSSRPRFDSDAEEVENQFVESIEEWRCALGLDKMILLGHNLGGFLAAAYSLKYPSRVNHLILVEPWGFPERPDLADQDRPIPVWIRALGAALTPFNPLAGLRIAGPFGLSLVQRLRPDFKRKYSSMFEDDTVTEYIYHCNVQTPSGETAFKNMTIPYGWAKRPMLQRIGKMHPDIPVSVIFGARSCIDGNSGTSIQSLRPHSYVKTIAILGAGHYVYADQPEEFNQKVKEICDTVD
PRMT1 FP inh: blocks human protein arginine methyltransferase 1 | Q99873 | recombinant PRMT1, activity-based probe fluorescence polarization | inhibition, % at 2.79 µM | hit rate 1.3% among 370,000 | AID 652257;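 active means inhibition above about 21% made by adding two undisclosed values, limit read from the data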
IN multimer up: activates HIV-1 integrase multimerization in LEDGF counter-screen; shares compounds with LEDGF integ inh; hit rate 17% among 2,000; TR-FRET HIV-1 integrase multimerization, biochemical; activation, % at 7.7 µM; in the data active means activation above about 8.9%
TRFRET interf: optically interferes with TR-FRET readout in LEDGF counter-screen. shares compounds with LEDGF integ inh. TR-FRET optical interference counterscreen, HIV-1 IN multimerization. inhibition, % at 7.7 µM. 2,000 tested, under 10 active. AID 1053135;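 active means inhibition above the mean over all tested compounds plus 3 SD, which no compound reached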;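 further: 0% = integrase with antibodies and DMSO and 100% = antibodies without integrase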
LEDGF integ conf: LEDGF/p75-dependent HIV-1 integration inhibition, confirmation; shares compounds with LEDGF integ inh; TR-FRET LEDGF/p75-dependent HIV-1 integration, biochemical; inhibition, % at 3.7 µM; hit rate 36% among 2,000; AID 1053136; in the data active means inhibition above about 14%
Starred values were filed as active, the others as inactive.

Cc1ccc(-c2nc3cc(C)c(Br)c(C)n3c2Cc2cccc(Cl)c2)cc1 was read as ABHD5-PLIN5 inh -6.
For NCC1C2CCC(O2)C1CO (centres undefined) the results were MBD2 inh 4, UHRF1 MBD2 ctr -2, LEDGF integ inh 56*, rCAG RNA binder -1, ABHD5-PLIN5 inh 0, PRMT1 FP inh -8, IN multimer up 0, TRFRET interf 0 and LEDGF integ conf -2.
For COc1ccc(NC(=O)Nc2nnc(C(C)(C)C)s2)cc1 the results were MBD2 inh 5, UHRF1 MBD2 ctr 2, LEDGF integ inh 0, rCAG RNA binder 30, ABHD5-PLIN5 inh -10 and PRMT1 FP inh -1.
For COc1ccc(N2CCN(CCCNC(=O)CCc3cccc(Cl)c3)CC2)cc1 the results were MBD2 inh 0, UHRF1 MBD2 ctr 2, LEDGF integ inh 1, rCAG RNA binder 0 and PRMT1 FP inh 0.
Screening Cc1cc2c(c(=O)n1Cc1ccccn1)C(C(C)C)C(C#N)=C(N)O2 (centres undefined) returned MBD2 inh 3, UHRF1 MBD2 ctr 12, LEDGF integ inh 17*, rCAG RNA binder 1, ABHD5-PLIN5 inh -4, PRMT1 FP inh 2, IN multimer up 0, TRFRET interf 1 and LEDGF integ conf -7.
For COc1cccc(/C=C2\CC3(OC(=O)c4ccccc4)CCCN2C3)c1 (centres undefined) the results were MBD2 inh -3, UHRF1 MBD2 ctr 3, LEDGF integ inh 0, rCAG RNA binder -1 and PRMT1 FP inh -4.
For CC(=NNC1=NCCN1)c1cnn(C2=NCCN2)c1C the results were MBD2 inh -2, UHRF1 MBD2 ctr -1, LEDGF integ inh 18*, rCAG RNA binder 3, ABHD5-PLIN5 inh 2, PRMT1 FP inh -3, IN multimer up 1, TRFRET interf -3 and LEDGF integ conf -1.
For COc1ccc(-c2nc3c(C)cc(Br)cn3c2Cc2ccccc2C(F)(F)F)cc1OC the results were MBD2 inh 0, UHRF1 MBD2 ctr 12, LEDGF integ inh -2, rCAG RNA binder 13 and PRMT1 FP inh 0.
Screening O=C(C1CCN(c2ncnc3c2sc2cccc(F)c23)CC1)N1CCN(Cc2ccccc2)CC1 returned MBD2 inh 2, UHRF1 MBD2 ctr -4, LEDGF integ inh 4, rCAG RNA binder 4 and PRMT1 FP inh -7.
CCC(=O)Nc1nc2ccccc2n1Cc1ccc(C)cc1 was read as MBD2 inh 3, UHRF1 MBD2 ctr 1, LEDGF integ inh 14*, rCAG RNA binder -1, ABHD5-PLIN5 inh 0, PRMT1 FP inh 3, IN multimer up -1, TRFRET interf 3 and LEDGF integ conf 13.
`CN(C)C(=S)NC(=S)Nc1ccc2ccccc2c1` gave MBD2 inh 1, UHRF1 MBD2 ctr 0, LEDGF integ inh 16*, rCAG RNA binder 12, ABHD5-PLIN5 inh 6, PRMT1 FP inh 11, IN multimer up 1, TRFRET interf -4 and LEDGF integ conf 18*.
`CCC1CCC(N2CCN(c3ccccc3F)CC2)CC1` (centres undefined) gave MBD2 inh 0, UHRF1 MBD2 ctr 5, LEDGF integ inh 1, rCAG RNA binder -9, ABHD5-PLIN5 inh -5 and PRMT1 FP inh 2.
Screening COCc1nnc(NC(=O)c2ccc(S(=O)(=O)N3CCCc4ccccc43)cc2)o1 returned MBD2 inh 3, UHRF1 MBD2 ctr -7, LEDGF integ inh 1, rCAG RNA binder 25, ABHD5-PLIN5 inh 4 and PRMT1 FP inh -4.
CCCn1c(NC(=O)c2ccccc2)nc(Cc2ccccc2)c1Cc1ccccc1 was read as MBD2 inh 2, UHRF1 MBD2 ctr 0, LEDGF integ inh 15*, rCAG RNA binder 6, PRMT1 FP inh -3, IN multimer up 2, TRFRET interf -8 and LEDGF integ conf 25*.
`Cc1ccc(CNC(=O)C(OC(=O)c2ccco2)C(C)C)cc1` (centres undefined) gave MBD2 inh 6, UHRF1 MBD2 ctr -2, LEDGF integ inh -2, rCAG RNA binder -6, ABHD5-PLIN5 inh -1 and PRMT1 FP inh 2.
For NS(=O)(=O)c1ccc(NC(=O)CSc2nnc(-c3cccs3)o2)cc1 the results were MBD2 inh -2, UHRF1 MBD2 ctr -2, LEDGF integ inh 1, rCAG RNA binder 3 and PRMT1 FP inh -3.
`COC(=O)[C@]12C[C@H](CC(=O)N3CCOCC3)C(=O)N(Cc3cccc4ccccc34)C1=C[C@H](C1CCCC1)O[C@@H]2C` gave MBD2 inh -5, UHRF1 MBD2 ctr -1, LEDGF integ inh 0, rCAG RNA binder 4 and PRMT1 FP inh -4.
CCN(Cc1ccccc1)c1cc2c(c3c1ccn3C)C1CCC2O1 (centres undefined) was read as MBD2 inh 2, UHRF1 MBD2 ctr -2, LEDGF integ inh 13*, rCAG RNA binder 3, ABHD5-PLIN5 inh 0, PRMT1 FP inh 4, IN multimer up 1, TRFRET interf -7 and LEDGF integ conf -10.
`O=C(Nc1c(-c2ccccc2)nc2ncccn12)c1ccccc1` gave MBD2 inh 5, UHRF1 MBD2 ctr -1, LEDGF integ inh -2, rCAG RNA binder 6 and PRMT1 FP inh 1.
Screening O=c1cc(-c2ccc(F)cc2)[nH][nH]1 returned MBD2 inh -9, UHRF1 MBD2 ctr -1, LEDGF integ inh 17*, rCAG RNA binder -3, ABHD5-PLIN5 inh -42, PRMT1 FP inh -2, IN multimer up 2, TRFRET interf -12 and LEDGF integ conf 17*.
CO[C@@]12[C@@H]3N[C@@H]3CN1C1=C(C(=O)C(N)=C(C)C1=O)[C@@H]2COC(N)=O was read as MBD2 inh -2, UHRF1 MBD2 ctr 9, LEDGF integ inh 15*, rCAG RNA binder 12, ABHD5-PLIN5 inh -5, PRMT1 FP inh 8, IN multimer up 4, TRFRET interf -20 and LEDGF integ conf 7.
Screening NC(=O)CC1Nc2cccc3cccc(c23)NC1=O (centres undefined) returned MBD2 inh -2, UHRF1 MBD2 ctr -2, LEDGF integ inh 19*, rCAG RNA binder 6, ABHD5-PLIN5 inh -8, PRMT1 FP inh 12, IN multimer up 35*, TRFRET interf -126 and LEDGF integ conf 32*.
